Results: PubChem BioAssay (Tox21)
Inconclusive results are not listed. Active and inactive are the calls of the source. Unless noted, calls come from the whole dose curve; as a rule, active = well fitted curve in the direction sought with a large enough effect in the repeat runs; inconclusive = weak or mixed curves; inactive = no such curve, though single readings can be large; an effect the other way counts as inactive or inconclusive. Positions of bridges follow the written chain, without caps; N, C: chain ends. Non-standard residues stand in square brackets, D forms with d. Residues, ends and D or L forms follow the SMILES beside them. ξ: configuration not given here. *: point of attachment. d(aThr) = C[C@@H](O)[C@@H](N)C(=O)O; ξThr(3R) = C[C@@H](O)C(N)C(=O)O; pGlu = O=C1CC[C@@H](C(=O)O)N1; X3 = CC[C@@H](C)CCCCC(=O)*; dDab = NCC[C@@H](N)C(=O)O; Thz = O=C(O)[C@@H]1CSCN1

Assays:
[1] = qHTS assay to identify aromatase inhibitors - cell viability counter screen (AID 743084);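 note: cells stimulated with testosterone during compound exposure; nearly all actives have a fitted effect of over 55% in size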
[2] = biological target: Aryl hydrocarbon receptor (Homo sapiens) (UniProt P35869); test: qHTS assay to identify small molecule that activate the aryl hydrocarbon receptor (AhR) signaling pathway (AID 743085);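 note: HG2L7.5c1 human HepG2 liver cells with stably integrated DRE-driven firefly reporter; series mostly up to about 70 µM; nearly all actives have a fitted effect of over 15% in size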
Procedure, shortened: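 Reporter assay in engineered HepG2 line HG2L7.5c1, whose plasmid carries twenty dioxin responsive elements upstream of firefly luciferase. Treatment lasted 24 h at 37C; ONE-Glo luminescence gauged induction.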

[3] = qHTS assay to identify small molecule that activate the aryl hydrocarbon receptor (AhR) signaling pathway - cell viability counter screen (AID 743086);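 note: HepG2 liver cells carrying the AhR DRE luciferase reporter; series mostly up to about 70 µM; nearly all actives have a fitted effect of over 45% in size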
Procedure, shortened: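 HepG2-AhR-luc (HG2L7.5c1) cells, 4000/well, were preincubated 5 h at 37C, exposed to compound in qHTS format for 24 hr at 37C, then given CellTiter-Fluor for 30 min; viability was read as fluorescence in the reporter wells.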

[4] = biological target: Peroxisome proliferator-activated receptor gamma (Homo sapiens) (UniProt P37231); test: qHTS assay to identify small molecule agonists of the peroxisome proliferator-activated receptor gamma (PPARg) signaling pathway (AID 743094; active = well fitted activation curve with a large enough effect in the signal ratio in the repeat runs, not every such curve was filed as active; the % refers to the signal ratio)
Procedure, shortened: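 Cells from the PPARg UAS-bla HEK293H line are plated and incubated 5 h at 37C. Compounds in DMSO are pinned in and left 17 h at 37C. LiveBLAzer B/G substrate is then added for 1 h at room temperature before fluorescence is measured.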

[5] = qHTS assay to identify small molecule phospholipidosis (PLD) inducers (AID 1259344; active = well fitted curve in the direction sought with a large enough effect; an effect the other way counts as inactive or inconclusive)
Procedure, shortened: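 After 4 h attachment on collagen I, HepG2 cells were dosed with compound alongside LipidTOX Red, kept 24 h at 37 C, fixed, and imaged for lamellar phospholipid pits.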

[6] = biological target: Nuclear receptor subfamily 1 group I member 2 (Rattus norvegicus) (UniProt Q9R1A7); test: Rat pregnane X receptor (rPXR) activation by small molecules, qHTS assay (AID 1346983); details: rPXR luciferase reporter cells, One-Glo luminescence, 24 h; max activation: active compounds read high; note: nearly all actives have a fitted effect of over 20% in size
Procedure, shortened: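 Cell-based rPXR luciferase reporter assay, 2,000 cells per well, rested 5hr at 37 C before compound addition in DMSO, then 24 hr at 37 C. One-Glo reagent was added and luminescence read after 30 min at room temperature.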

[7] = biological target: Nuclear receptor subfamily 1 group I member 2 (Homo sapiens) (UniProt O75469); test: CYP3A4 induction through human pregnane X receptor (PXR) by small molecules, qHTS assay (AID 1346984); note: nearly all actives have a fitted effect of over 40% in size
Procedure, shortened: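 Quantitative HTS in DPX-2 cells, i.e. HepG2 transfected with PXR response element and CYP3A4-promoter luciferase. Compounds in DMSO incubated 24hr at 37C; then P450-Glo CYP3A4 substrate, 3uM final, 3hr; One-Glo luminescence.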

[8] = biological target: Nuclear receptor subfamily 1 group I member 2 (Homo sapiens) (UniProt O75469); test: Human pregnane X receptor (PXR) activation by small molecules, qHTS assay (AID 1346985); note: nearly all actives have a fitted effect of over 40% in size
Procedure, shortened: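 DPX-2 cells (HepG2 co-transfected with a PXR response element and a CYP3A4-promoter luciferase construct) were seeded at 2,000 per well, rested 5 hr at 37C, then exposed to DMSO-dissolved compounds for 24 hr. Activation was read as luciferase luminescence.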
% is set by controls: 0 for no effect and ±100 for the full control effect.

Sequence of Nuclear receptor subfamily 1 group I member 2 (Rattus norvegicus) (Q9R1A7 whole entry, looked up): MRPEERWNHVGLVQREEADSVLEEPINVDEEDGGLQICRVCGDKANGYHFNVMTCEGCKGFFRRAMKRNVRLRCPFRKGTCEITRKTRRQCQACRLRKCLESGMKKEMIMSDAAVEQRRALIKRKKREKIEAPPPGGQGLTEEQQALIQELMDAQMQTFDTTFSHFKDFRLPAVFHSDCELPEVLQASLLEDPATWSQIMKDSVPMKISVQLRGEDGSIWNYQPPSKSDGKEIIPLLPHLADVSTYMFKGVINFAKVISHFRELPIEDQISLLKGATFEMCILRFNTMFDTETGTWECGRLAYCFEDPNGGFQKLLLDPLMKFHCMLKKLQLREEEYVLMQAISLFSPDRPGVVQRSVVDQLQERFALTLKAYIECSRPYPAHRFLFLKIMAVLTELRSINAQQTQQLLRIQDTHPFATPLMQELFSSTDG
Sequence of Aryl hydrocarbon receptor (Homo sapiens) (P35869 whole entry, looked up): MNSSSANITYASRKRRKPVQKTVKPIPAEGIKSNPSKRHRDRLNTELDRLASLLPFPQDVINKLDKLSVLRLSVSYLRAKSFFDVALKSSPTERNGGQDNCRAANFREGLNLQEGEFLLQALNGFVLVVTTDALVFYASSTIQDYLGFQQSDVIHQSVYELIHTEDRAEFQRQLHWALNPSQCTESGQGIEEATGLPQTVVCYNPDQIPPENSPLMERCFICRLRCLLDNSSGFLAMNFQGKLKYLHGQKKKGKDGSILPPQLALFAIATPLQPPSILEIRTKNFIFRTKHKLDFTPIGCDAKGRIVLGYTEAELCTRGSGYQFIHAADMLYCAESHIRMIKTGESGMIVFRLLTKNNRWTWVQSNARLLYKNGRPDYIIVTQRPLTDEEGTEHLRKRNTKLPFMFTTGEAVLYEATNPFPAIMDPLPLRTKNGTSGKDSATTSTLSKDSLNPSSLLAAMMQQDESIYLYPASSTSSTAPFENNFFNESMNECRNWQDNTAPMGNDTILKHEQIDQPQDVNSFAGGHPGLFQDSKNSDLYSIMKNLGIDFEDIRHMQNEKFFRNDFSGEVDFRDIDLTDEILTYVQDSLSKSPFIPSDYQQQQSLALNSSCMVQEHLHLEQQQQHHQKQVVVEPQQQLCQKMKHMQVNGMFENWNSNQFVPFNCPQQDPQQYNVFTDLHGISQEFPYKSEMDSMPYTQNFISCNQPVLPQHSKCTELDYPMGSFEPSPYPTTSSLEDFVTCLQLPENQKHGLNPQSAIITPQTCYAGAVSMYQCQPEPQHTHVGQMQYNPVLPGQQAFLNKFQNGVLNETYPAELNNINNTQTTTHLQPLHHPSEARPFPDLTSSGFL
Sequence of Peroxisome proliferator-activated receptor gamma (Homo sapiens) (P37231 whole entry, looked up): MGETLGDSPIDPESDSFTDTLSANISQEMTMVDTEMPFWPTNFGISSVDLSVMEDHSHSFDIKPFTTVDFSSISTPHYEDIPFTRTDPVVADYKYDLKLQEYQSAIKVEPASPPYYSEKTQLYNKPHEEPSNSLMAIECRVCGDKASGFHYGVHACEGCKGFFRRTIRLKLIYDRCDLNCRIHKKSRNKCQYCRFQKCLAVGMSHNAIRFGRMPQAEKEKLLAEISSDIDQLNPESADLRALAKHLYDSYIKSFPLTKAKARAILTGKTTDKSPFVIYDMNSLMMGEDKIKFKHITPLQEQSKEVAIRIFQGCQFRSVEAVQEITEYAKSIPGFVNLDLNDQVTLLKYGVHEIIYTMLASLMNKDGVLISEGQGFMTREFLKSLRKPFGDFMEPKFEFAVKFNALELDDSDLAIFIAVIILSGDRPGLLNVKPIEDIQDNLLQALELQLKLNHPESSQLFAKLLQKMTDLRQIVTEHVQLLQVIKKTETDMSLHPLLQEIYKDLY

CCC(Oc1ccccc1)C(=O)N[C@@H]1C(=O)N2[C@@H]1SC(C)(C)[C@@H]2C(=O)O (stereo partly specified)
inactive: Potency [1] | Potency [2] | Potency [3] | Potency [4] | Potency [5] | max activation [6] -1.86% | Potency [7] | Potency [8]

CC(C)[C@H](N)C(=O)OCC(CO)OCn1cnc2c(=O)[nH]c(N)nc21 (stereo partly specified)
inactive: Potency [1] | Potency [2] | Potency [3] | Potency [4] | Potency [5] | max activation [6] -3.1% | Potency [7] | Potency [8]

C[C@H](N)C(=O)N[C@@H](C)P(=O)(O)O
inactive: Potency [1] | Potency [2] | Potency [3] | Potency [4] | Potency [5] | max activation [6] -2.51% | Potency [7] | Potency [8]

COc1cc(/C=C/C(=O)N2CCN(CC(=O)N3CCCC3)CC2)cc(OC)c1OC
inactive: Potency [1] | Potency [2] | Potency [3] | Potency [4] | Potency [5] | max activation [6] 0.536% | Potency [7] | Potency [8]

CC1=C(/C=C/C(C)=C/C=C/C(C)=C/C=C/C=C(C)/C=C/C=C(C)/C=C/C2=C(C)C(=O)CCC2(C)C)C(C)(C)CCC1=O
inactive: Potency [1] | Potency [2] | Potency [3] | Potency [4] | Potency [5] | max activation [6] -3.2% | Potency [7] | Potency [8]

CC(C)(C)c1ccc(CN2CCN(C(c3ccccc3)c3ccc(Cl)cc3)CC2)cc1 (stereo unspecified)
inactive: Potency [1] | Potency [2] | Potency [3] | Potency [4] | Potency [5] | max activation [6] 10.7% | Potency [7] | Potency [8]

O=c1oc2cc(O)ccc2s1
inactive: Potency [1] | Potency [2] | Potency [3] | Potency [4] | Potency [5] | max activation [6] -17.1% | Potency [7] | Potency [8]

C[N@+]12CCCC[C@@H]1CCC(=C(c1cccs1)c1cccs1)C2
inactive: Potency [1] | Potency [2] | Potency [3] | Potency [4] | Potency [5] | max activation [6] -3.7% | Potency [7] | Potency [8]

CCCc1nc(C(C)(C)O)c(C(=O)OCc2oc(=O)oc2C)n1Cc1ccc(-c2ccccc2-c2nn[nH]n2)cc1
inactive: Potency [1] | Potency [2] | Potency [3] | Potency [4] | Potency [5] | max activation [6] -4.8% | Potency [7] | Potency [8]

CC1(C)S[C@@H]2[C@H](NC(=O)[C@H](NC(=O)N3CCN(S(C)(=O)=O)C3=O)c3ccccc3)C(=O)N2[C@H]1C(=O)O
inactive: Potency [1] | Potency [2] | Potency [3] | Potency [4] | Potency [5] | max activation [6] -9.82% | Potency [7] | Potency [8]

O=C1CC[C@@H](C(=O)N2CSC[C@H]2C(=O)O)N1 ([pGlu]-[Thz]-OH)
inactive: Potency [1] | Potency [2] | Potency [3] | Potency [4] | Potency [5] | max activation [6] 0.797% | Potency [7] | Potency [8]

CC[C@@H](C)CCCCC(=O)N[C@H](CCN)C(=O)N[C@@H](C(=O)N[C@H](CCN)C(=O)N[C@@H]1CCNC(=O)C([C@@H](C)O)NC(=O)[C@@H](CCN)NC(=O)[C@@H](CCN)NC(=O)[C@@H](CC(C)C)NC(=O)[C@@H](Cc2ccccc2)NC(=O)[C@@H](CCN)NC1=O)[C@@H](C)O (stereo partly drawn) (X3-[dDab][d(aThr)][dDab][dDab][dDab][dF][dL][dDab][dDab][ξThr(3R)]; lactam 4-C)
inactive: Potency [1] | Potency [2] | Potency [3] | Potency [4] | Potency [5] | max activation [6] -6% | Potency [7] | Potency [8]

CCCCCCCCCCCCCCCC(=O)OCC(COC(=O)CCCCCCCCCCCCCCC)OC(=O)CCCCCCCCCCCCCCC
inactive: Potency [1] | Potency [2] | Potency [3] | Potency [4] | Potency [5] | max activation [6] -0.974% | Potency [7] | Potency [8]

CC(=O)Oc1c(C)cc(OCC(O)CNC(C)C)c(C)c1C (stereo unspecified)
inactive: Potency [1] | Potency [2] | Potency [3] | Potency [4] | Potency [5] | max activation [6] -4.59% | Potency [7] | Potency [8]

CO[C@@]1(NC(=O)C2SC(=C(C(N)=O)C(=O)O)S2)C(=O)N2C(C(=O)O)=C(CSc3nnnn3C)CS[C@@H]21 (stereo partly specified)
inactive: Potency [1] | Potency [2] | Potency [3] | Potency [4] | Potency [5] | max activation [6] -1.7% | Potency [7] | Potency [8]

CC(C)Cc1ccc([C@@H](C)C(=O)NS(C)(=O)=O)cc1
inactive: Potency [1] | Potency [2] | Potency [3] | Potency [4] | Potency [5] | max activation [6] -2.09% | Potency [7] | Potency [8]

CC1CS(=O)(=O)CCN1/N=C/c1ccc([N+](=O)[O-])o1 (stereo unspecified)
inactive: Potency [1] | Potency [2] | Potency [4] | Potency [5] | max activation [6] -7.04% | Potency [7] | Potency [8]

O=C(O)c1cc(N=Nc2ccc(O)c(C(=O)O)c2)ccc1O
inactive: Potency [1] | Potency [2] | Potency [3] | Potency [4] | Potency [5] | max activation [6] -4.04% | Potency [7] | Potency [8]

CC1=C(/C=C/C(C)=C/C=C/C(C)=C/C(=O)Oc2c(C)c(C)c3c(c2C)CC[C@@](C)(CCC[C@H](C)CCC[C@H](C)CCCC(C)C)O3)C(C)(C)CCC1
inactive: Potency [1] | Potency [2] | Potency [3] | Potency [4] | Potency [5] | max activation [6] -1.27% | Potency [7] | Potency [8]
